Results taken from the supplement of paper PMC4022240.
± gives the standard deviation.

Biological target: T1, HaloTag-ATRX ADD domain (163-292)
T1 chain: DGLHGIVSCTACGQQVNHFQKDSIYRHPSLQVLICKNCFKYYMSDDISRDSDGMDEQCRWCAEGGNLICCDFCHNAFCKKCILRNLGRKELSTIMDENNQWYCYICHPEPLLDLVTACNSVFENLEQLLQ
Experiment: peptide microarray binding signal (635 nm), min-max normalized on array (fraction of array maximum); higher = stronger binding
Details: peptide region: Unmod H3 variant; binder concentration: 50 nM
How it was run: (§1)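 Arrays carried histone 13-mer peptide–cellulose conjugates printed in triplicate on nitrocellulose alongside a Cy3 tracer. After overnight blocking at 4°C, they were incubated for 1 h at 4°C with biotin-labelled HaloTag reader fusions (10 nM to 1 μM) plus streptavidin-Alexa Fluor 647, or with rabbit histone antibodies (1:10,000 to 1:2,000) plus anti-rabbit Alexa 647. Scanning on an Axon GenePix 4000B used 635 nm for signal and 532 nm for misprints. The binding signal reported is each triplicate's mean spot intensity after per-library min-max scaling.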

| Binder | peptide microarray binding signal |
| --- | --- |
| AIHAKRVTIMPKD [Unmod H3 variant A I H A K R V T I M P K D] | 0.00414 ± 0.00014 |
| RVTIMPKDIQLAR [Unmod H3 variant R V T I M P K D I Q L A R] | 0.00552 ± 9e-05 |

Same assay, conditions: peptide region: Unmod H3 variant; binder concentration: 500 nM

| Binder | peptide microarray binding signal |
| --- | --- |
| AIHAKRVTIMPKD [Unmod H3 variant A I H A K R V T I M P K D] | 0.0132 ± 0.00021 |
| RVTIMPKDIQLAR [Unmod H3 variant R V T I M P K D I Q L A R] | 0.0187 ± 0.001 |

Biological target: HaloTag-ING2 PHD (mouse Ing2 200-280)
Experiment: as above
Details: peptide region: Unmod H3 variant; binder concentration: 10 nM
How it was run: as §1

| Binder | peptide microarray binding signal |
| --- | --- |
| AIHAKRVTIMPKD [Unmod H3 variant A I H A K R V T I M P K D] | 0.00507 ± 0.00019 |
| RVTIMPKDIQLAR [Unmod H3 variant R V T I M P K D I Q L A R] | 0.0177 ± 0.00085 |

Same assay, conditions: peptide region: Unmod H3 variant; binder concentration: 100 nM

| Binder | peptide microarray binding signal |
| --- | --- |
| AIHAKRVTIMPKD [Unmod H3 variant A I H A K R V T I M P K D] | 0.0196 ± 0.0021 |
| RVTIMPKDIQLAR [Unmod H3 variant R V T I M P K D I Q L A R] | 0.0422 ± 0.0028 |

Biological target: anti-H3K4me3 antibody ab8580
Experiment: as above
Details: peptide region: Unmod H3 variant; binder concentration: 1:2,000 dilution
How it was run: as §1

| Binder | peptide microarray binding signal |
| --- | --- |
| AIHAKRVTIMPKD [Unmod H3 variant A I H A K R V T I M P K D] | 0.000849 ± 2.3e-05 |
| RVTIMPKDIQLAR [Unmod H3 variant R V T I M P K D I Q L A R] | 0.00585 ± 0.00079 |

Same assay, conditions: peptide region: Unmod H3 variant; binder concentration: 1:10,000 dilution

| Binder | peptide microarray binding signal |
| --- | --- |
| AIHAKRVTIMPKD [Unmod H3 variant A I H A K R V T I M P K D] | 0.00211 |
| RVTIMPKDIQLAR [Unmod H3 variant R V T I M P K D I Q L A R] | 0.00782 ± 0.00068 |

Biological target: anti-H3K9me3 antibody ab8898
Experiment: as above
Details: peptide region: Unmod H3 variant; binder concentration: 1:2,000 dilution
How it was run: as §1

| Binder | peptide microarray binding signal |
| --- | --- |
| AIHAKRVTIMPKD [Unmod H3 variant A I H A K R V T I M P K D] | 0.000513 ± 1.3e-05 |
| RVTIMPKDIQLAR [Unmod H3 variant R V T I M P K D I Q L A R] | 0.00403 ± 0.00079 |

Same assay, conditions: peptide region: Unmod H3 variant; binder concentration: 1:10,000 dilution

| Binder | peptide microarray binding signal |
| --- | --- |
| AIHAKRVTIMPKD [Unmod H3 variant A I H A K R V T I M P K D] | 0.000692 ± 7.3e-06 |
| RVTIMPKDIQLAR [Unmod H3 variant R V T I M P K D I Q L A R] | 0.00375 ± 0.00014 |

Biological target: T1, HaloTag-ATRX ADD domain (163-292)
Experiment: as above
Details: peptide region: Unmod H4 variant; binder concentration: 50 nM
How it was run: as §1

| Binder | peptide microarray binding signal |
| --- | --- |
| SGRGKGGKGLGKG [Unmod H4 variant S G R G K G G K G L G K G] | 0.00426 ± 0.00016 |
| GGKGLGKGGAKRH [Unmod H4 variant G G K G L G K G G A K R H] | 0.00373 ± 6.8e-05 |
| GKGGAKRHRKVLR [Unmod H4 variant G K G G A K R H R K V L R] | 0.00508 ± 0.0001 |

Same assay, conditions: peptide region: Unmod H4 variant; binder concentration: 500 nM

| Binder | peptide microarray binding signal |
| --- | --- |
| SGRGKGGKGLGKG [Unmod H4 variant S G R G K G G K G L G K G] | 0.009 ± 0.00081 |
| GGKGLGKGGAKRH [Unmod H4 variant G G K G L G K G G A K R H] | 0.011 ± 0.0003 |
| GKGGAKRHRKVLR [Unmod H4 variant G K G G A K R H R K V L R] | 0.0113 ± 0.00031 |

Biological target: HaloTag-ING2 PHD (mouse Ing2 200-280)
Experiment: as above
Details: peptide region: Unmod H4 variant; binder concentration: 10 nM
How it was run: as §1

| Binder | peptide microarray binding signal |
| --- | --- |
| SGRGKGGKGLGKG [Unmod H4 variant S G R G K G G K G L G K G] | 0.00412 ± 0.00013 |
| GGKGLGKGGAKRH [Unmod H4 variant G G K G L G K G G A K R H] | 0.0132 ± 0.0071 |
| GKGGAKRHRKVLR [Unmod H4 variant G K G G A K R H R K V L R] | 0.00292 ± 0.00011 |

Same assay, conditions: peptide region: Unmod H4 variant; binder concentration: 100 nM

| Binder | peptide microarray binding signal |
| --- | --- |
| SGRGKGGKGLGKG [Unmod H4 variant S G R G K G G K G L G K G] | 0.0136 ± 0.0012 |
| GGKGLGKGGAKRH [Unmod H4 variant G G K G L G K G G A K R H] | 0.0147 ± 0.00057 |
| GKGGAKRHRKVLR [Unmod H4 variant G K G G A K R H R K V L R] | 0.00836 ± 0.00085 |

Biological target: anti-H3K4me3 antibody ab8580
Experiment: as above
Details: peptide region: Unmod H4 variant; binder concentration: 1:2,000 dilution
How it was run: as §1

| Binder | peptide microarray binding signal |
| --- | --- |
| SGRGKGGKGLGKG [Unmod H4 variant S G R G K G G K G L G K G] | 0.000831 ± 3.2e-05 |
| GGKGLGKGGAKRH [Unmod H4 variant G G K G L G K G G A K R H] | 0.000547 ± 1.1e-05 |
| GKGGAKRHRKVLR [Unmod H4 variant G K G G A K R H R K V L R] | 0.000472 ± 9.3e-06 |

Same assay, conditions: peptide region: Unmod H4 variant; binder concentration: 1:10,000 dilution

| Binder | peptide microarray binding signal |
| --- | --- |
| SGRGKGGKGLGKG [Unmod H4 variant S G R G K G G K G L G K G] | 0.00108 ± 1.9e-05 |
| GGKGLGKGGAKRH [Unmod H4 variant G G K G L G K G G A K R H] | 0.00114 ± 2.3e-05 |
| GKGGAKRHRKVLR [Unmod H4 variant G K G G A K R H R K V L R] | 0.000856 ± 1.8e-05 |

Biological target: anti-H3K9me3 antibody ab8898
Experiment: as above
Details: peptide region: Unmod H4 variant; binder concentration: 1:2,000 dilution
How it was run: as §1

| Binder | peptide microarray binding signal |
| --- | --- |
| SGRGKGGKGLGKG [Unmod H4 variant S G R G K G G K G L G K G] | 0.000438 ± 8.5e-06 |
| GGKGLGKGGAKRH [Unmod H4 variant G G K G L G K G G A K R H] | 0.0003775 ± 3.7e-06 |
| GKGGAKRHRKVLR [Unmod H4 variant G K G G A K R H R K V L R] | 0.000302 ± 3.1e-06 |

Same assay, conditions: peptide region: Unmod H4 variant; binder concentration: 1:10,000 dilution

| Binder | peptide microarray binding signal |
| --- | --- |
| SGRGKGGKGLGKG [Unmod H4 variant S G R G K G G K G L G K G] | 0.000692 ± 7.3e-06 |
| GGKGLGKGGAKRH [Unmod H4 variant G G K G L G K G G A K R H] | 0.00075 ± 7.9e-06 |
| GKGGAKRHRKVLR [Unmod H4 variant G K G G A K R H R K V L R] | 0.00075 ± 7.9e-06 |
